Source: PubChem BioAssay AID1117319 (Southern Research Institute, 2015)
Several values for one entry are separate records, joined by “and”; a condition that tells them apart may be missing. Equal values may be shown once. Out of some 260,000 compounds screened, about 1,500 (0.58%) were called active. About 5% were inconclusive and are not listed.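 The calls were made as follows: active = inhibition above a set limit at one or more doses, reproduced on every date tested; inconclusive = results disagree between test dates, or hit never tested in dose response; inactive = the rest.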 Only a sample is shown. Potency and affinity values are given separately.

Biological target: Virion infectivity factor (Human immunodeficiency virus type 1 group M subtype B (isolate BH10)) + Virion infectivity factor (Human immunodeficiency virus type 1 group M subtype B (isolate BRU/LAI)) + Virion infectivity factor (Human immunodeficiency virus type 1 group M subtype B (isolate PCV12)) + Virion infectivity factor (Human immunodeficiency virus type 1 group M subtype B (isolate HXB2)) + DNA dC->dU-editing enzyme APOBEC-3G (Homo sapiens) (UniProt P69720+P69721+P69722+P69723+Q9HC16)
Test: inhibitors of Vif binding to APOBEC3G peptide, primary screen, biochemical, TR-FRET, GST-Vif 1-94, biotin-A3G peptide, dose response retest (AID 1117319);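 also: Vif residues 1-94 fused to GST binding biotinylated APOBEC3G peptide 110-148; 0% = full assay without inhibitor and 100% = GST in place of GST-Vif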
Settings: active compounds read high

inhibition, inactive:
O=C(NCc1nnnn1-c1ccc(F)c(F)c1)C(=O)c1c[nH]c2ccccc12 11.1%
Cc1cccc(N2CCN(C3=NC(=O)C(Cc4ccccc4)S3)CC2)c1 (stereo not drawn) 14.4%
CCN1C(=C2C(=O)c3ccccc3C2=O)C=Cc2ccccc21 26.5%
O=C1C=Cc2ccccc2/C1=C/c1[nH]c(=O)[nH]c1O -10.7%
O=C1CC(NS(=O)(=O)c2cccnc2)CN1c1ccc(F)cc1 (stereo not drawn) -4.88%
N#Cc1ccccc1Sc1ccccc1C(=O)Nc1ccc(Br)cc1 5.46%
C(=C1/CCCC2=C1Nc1ncnn1C2c1ccccc1)/c1ccccc1 (stereo not drawn) 0.53%
Fc1ccccc1/C=C1\CCCC2=C1Nc1nnnn1C2c1ccccc1F (stereo not drawn) 15.4%
CC1CCC/C(=C\Nc2ccccc2C(=O)O)C1=O (stereo not drawn) 5.74%
CCOC(=O)c1ccc(N/C=C2/CCCC(C)C2=O)cc1 (stereo not drawn) 1.6%
Cc1cc(C(=O)O)ccc1N/C=C1\CCCC(C)C1=O (stereo not drawn) 10.9%
CC1CCC/C(=C\Nc2ccc(C(=O)O)cc2)C1=O (stereo not drawn) 4.93%
Cc1ccc(C(=O)NCCc2csc(-c3cccnc3)n2)cc1 3.26%
O=C(CCC(=O)NNC(=O)c1ccc([N+](=O)[O-])cc1)NCc1ccccc1 6.94%
O=C(NCCO)c1cc2ccccc2cc1O 2.23% and 6.09%
COC1=CC(=O)C(OC)=C(OC)C1=O 5.9%
CCCCCCCCSC1=CC(=O)C(OC)=C(OC)C1=O 31.4%
CSCCC(NC(=O)c1ccco1)C(=O)NCCc1ccc(Cl)cc1 (stereo not drawn) -15.8%
CC(=O)c1ccccc1NS(=O)(=O)c1ccccc1Cl -6.08%
COC(=O)COc1ccc2c(c1)O/C(=C\c1ccco1)C2=O 24%
CCN(CC)C(=O)Oc1ccc2c(c1)O/C(=C\c1ccco1)C2=O 12.6%
CC(C)Nc1nc2cccnc2s1 -0.88%
O=C(Nc1ccc(NC(=O)c2cccs2)cc1)c1ccc2c(c1)OCCO2 3.57%
O=C(CCc1c[nH]c2ccccc12)N1CCN(c2ccc(F)cc2)CC1 -3.01%
COc1ccc(N2CCN(C(=O)CCc3c[nH]c4ccccc34)CC2)cc1 3.01%
O=C(/C=C/c1ccccc1Cl)N(Cc1ccc(Cl)cc1)C1CCS(=O)(=O)C1 (stereo not drawn) 23.6%
CCC(C)c1ccccc1NC(=O)c1cccnc1 (stereo not drawn) -3.72%
Cc1cc(Cl)c(S(=O)(=O)NC2CCCC2)cc1OCC(=O)NC1CCCCC1 -2.05%
Cc1cc(Cl)c(S(=O)(=O)N2CCCC2)cc1OCC(=O)NC1CCCCC1 -1.25%
CC(=O)c1cccc(N(CC(=O)Nc2ccc(F)cc2F)S(C)(=O)=O)c1 7.3%
O=C(NNc1cccc(Cl)n1)Nc1cccc(C(F)(F)F)c1 2.4%
Cc1cc(C)cc(NC(=O)CSc2nnc(-c3ccccc3C)o2)c1 27.4%
COc1cc(NC(=O)c2cccc(Cl)c2)ccc1NC(=O)c1cccs1 2.27%
Cc1ccsc1C(=O)C1CCCN(Cc2cn(C)nc2-c2ccccc2)C1 (stereo not drawn) -6.7%
Cc1cc(C)c(C#N)c(Oc2ccc(F)cc2)n1 18.6%
Cc1cc(C)c(C#N)c(Oc2ccc(O)cc2)n1 0.3%
O=C1c2ccc([N+](=O)[O-])cc2C(=O)N1CNc1ccccn1 3.96%
N#CCCN(Cc1ccccc1)C(=O)c1nccnc1C(=O)O -11%
O=C(N/N=C/c1cn(Cc2ccccc2)c2ccccc12)c1cccnc1 -5.6%
O=C(N/N=C/c1cn(Cc2ccccc2)c2ccccc12)c1ccncc1 8.92%
Cc1ccc(S(=O)(=O)Cc2c(C)noc2C)cc1 3.86%
O=C(/C=C/c1ccc(O)cc1)c1ccc(O)cc1O 9.02%
O=CN/C=C/c1cccc(O)c1 -10.2%
Cc1cc(C)c(S(=O)(=O)N2CCCCC2)cc1N(C)S(=O)(=O)c1ccc(Cl)cc1 17.4% and -11.3%
Cc1cc(C)c(S(=O)(=O)N2CCCCC2)c(C)c1N(C)S(=O)(=O)c1ccccc1 -2.38%
Cc1ccc(C2C(C#N)=C(N)N(c3cccnc3)C3=C2C(=O)CCC3)c(C)c1 (stereo not drawn) -5.44%
CN(C)N1C(N)=C(C#N)C(c2ccccc2)C2=C1CCCC2=O (stereo not drawn) 9.57%
CN(C)N1C(N)=C(C#N)C(c2cccnc2)C2=C1CC(C)(C)CC2=O (stereo not drawn) -8.23%
COc1cc(C2C(C#N)=C(N)N(N(C)C)C3=C2C(=O)CCC3)ccc1O (stereo not drawn) 3.96%
CC(C)(C)NC(=O)CSc1nc(O)cc(=O)[nH]1 6.41%
CCC1=NN(C(=O)Cc2ccc([N+](=O)[O-])cc2)C(O)(C(F)(F)F)C1 (stereo not drawn) 17.1%
CC1CN(c2ccccc2)CCN1Cc1nc(Cc2ccccc2)no1 (stereo not drawn) -4.62%
Cc1ccc(-c2csnn2)cc1 -3.52%
O=C(Nc1ccc(Cl)cc1)c1cncs1 -5.16%
COC(=O)CSC(=S)N1CCCC(C)C1 (stereo not drawn) -1.45%
COc1ccc(Nc2c(C)cccc2C)cc1 -5.1%
COc1ccc(Nc2nc(OC)nc(OC)n2)cc1 2.78%
Cc1ccccc1-n1c(-c2ccc(Cl)cc2)cnc1SCC(=O)NC1CCS(=O)(=O)C1 (stereo not drawn) -0.29%
Oc1ccc(-c2cn3c(n2)SCC3)cc1 1.62%
Cc1ccc(-c2cn3c(n2)SCC3)cc1 -0.83%
CC(=O)c1cccc(CN2CCN(Cc3ccc(C)cc3)C(CCO)C2)c1 (stereo not drawn) -2.61%
COC(=O)C(C)(C)ONC(=O)Nc1ccccc1Br 23.3%
CC1(C)Cc2c(C#N)c(N3CCN(C(=O)c4ccccc4Cl)CC3)nc(-c3ccco3)c2CS1 15%
CC1CCN(c2nc(-c3ccco3)c3c(c2C#N)CC(C)(C)OC3)CC1 27.3%
COC(=O)C1=C(C)Nc2nnnn2C1c1cc(OC)ccc1OC (stereo not drawn) -7.75%
CCCCN(CC)CCNC(=O)c1nn(-c2ccc(OC)cc2)c(=O)c2c1c1ccccc1n2C 6.38%
CCCOc1ccccc1C1NC(=O)NC(C)=C1C(=O)OCc1ccccc1 (stereo not drawn) -9.5%
CCCCOc1ccccc1C1NC(=O)NC(C)=C1C(=O)OCCOCC (stereo not drawn) 2%
CCc1nnc(NS(=O)(=O)c2ccc(NC(=S)Nc3ccc(F)cc3)cc2)s1 -0.27%
CC[n+]1c(/C=C/C=C/N(C(C)=O)c2ccccc2)sc2ccccc21 8.36%
CCN1/C(=C/C(C)=C/c2sc3ccccc3[n+]2CC)Sc2ccccc21 -17.9%
CCN(CC)CCN=C1CCCc2ccccc2N1 0.69%
O=C(Nc1cccc(S(=O)(=O)N2CCOCC2)c1)c1cc2ccccc2o1 -1.28%
CC(=O)Oc1ccc(/C=N/NS(=O)(=O)c2ccccc2)cc1 -10.3%
Cc1ccc(S(=O)(=O)c2c(N)n(Cc3ccco3)c3nc4ccccc4nc23)cc1C 5.39%
Cc1ccc(S(=O)(=O)c2c(N)n(Cc3ccco3)c3nc4ccccc4nc23)cc1 2.43%
Cc1ccn2c(/C=N/OCc3ccc(F)cc3)c(-c3ccc(Cl)cc3)nc2c1 -1.15%
CCCCN(CCCC)CC1OCc2ccccc2CO1 -2.33%
COc1ccc(-c2nn(-c3ccccc3)cc2CNC[C@H]2O[C@@H](n3cnc(C(N)=O)n3)[C@H](O)[C@@H]2O)cc1 12.8%
CCC(C)Nc1nc(C)nc2c1oc1ccccc12 (stereo not drawn) -0.82%
CC(=O)c1sc(=S)n(Cc2ccccc2)c1C -9.02%
COc1cc2c(cc1OC)C(Cc1ccc(O)cc1)NCC2 (stereo not drawn) 16.4%
COc1cc2c(cc1O)C(Cc1ccc(O)cc1)NCC2 (stereo not drawn) -2.34%
CC(Oc1ccccc1F)c1nnc(SCC(=O)NCc2ccc3c(c2)OCO3)o1 (stereo not drawn) -7.49%
COc1ccc(-n2cc(-c3ccc(Cl)cc3)[nH]c2=S)cc1 -54.3%
O=C(c1ccc(Cl)cc1)C1CCCN(Cc2cccn2-c2ccccn2)C1 (stereo not drawn) -9.46%
CCOc1cc(C(=S)N2CCOCC2)ccc1OC(=O)c1ccc(C)cc1 4.9%
N#C/C(=C(/O)COc1ccc(Cl)cc1)c1nc2ccccc2s1 5.6%
COc1ccc([C@H](C)NC[C@H](O)c2ccc(O)c(NC=O)c2)cc1 26%
CCC(c1ccccc1)C(CC)c1cc(O)c(O)c(O)c1 (stereo not drawn) 27.3%
CCC(NC(C)C)C(O)c1ccc(O)c(O)c1 (stereo not drawn) -1.98%
CC(C)NCC(O)c1ccc(NS(C)(=O)=O)cc1 (stereo not drawn) 4.04%
CNC[C@H](O)c1cccc(O)c1 -0.43%
CC(C)NCC(O)c1cc(O)cc(O)c1 (stereo not drawn) 5.35%
CN1/C(=C\C(=O)COC(=O)c2ccccc2O)C(C)(C)c2ccccc21 -8.33%
Cc1occc1-c1nnc(SCC(=O)Nc2ccccc2)n1C 1.99%
Oc1cccc(/C=N/N2CCN(c3ccccn3)CC2)c1 3.52%
CCN(CC)S(=O)(=O)c1cccc(-c2nn(-c3ccccc3)cc2/C=C(\C#N)C(=O)NCc2ccco2)c1 -3.43%
